From PubChem BioAssay (NCI) come the findings set out here.

Molecules are shown by their SMILES. The panel holds about 83,000 compounds, 20% with a hit somewhere; the sample as a whole holds those more often.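 Cell lines were cultured in 96-well plates, exposed to a single compound concentration, and assessed for percent growth 48 hours later.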 A number with no mark means an inactive call. Active and inactive are the calls of the source.

The assay deals with HOP-62 NSCLC. As to the kind of experiment: NCI-60 one-dose screen, 48 h (100 = growth as untreated, 0 = no growth, -100 = all killed). To be noted: 10 µM unless noted. As for the experimental part: Growth inhibition of the HOP-62 human Non-Small Cell Lung tumor cell line is measured as a screen for anti-cancer activity. Cells are grown in 96 well plates and exposed to the test compound for 48 hours. Compounds are tested at a single concentration, which is 10^-5 M for most compounds. The reported endpoint is percent growth (GI% or GIPRCNT), where numbers from 0 - 100% represent growth inhibition, and numbers from -100% - 0 represent cell death. For example, a value of 40 represents 60% growth inhibition. A value of 0 means no net growth occurred over the course of the experiment. A value of -40 indicates 40% of cells at the beginning of the experiment died by the end of the experiment. A value of -100 means all cells are dead at the end of the experiment.
NCI-60 Human Tumor Cell Lines Screen was performed using the standard one-dose NCI protocol, which is described in more detail at https://dtp.cancer.gov/discovery_development/nci-60/default.htm.
Compounds with GIPRCNT values below 10 were considered active. Activity score was based on GIPRCNT using the following formula: […]
Score is 0 for GIPRCNT values of 100 or above, 50 for GIPRCNT values of 0, and 100 for GIPRCNT values of -100.
On to `CCN1C(=O)N(CC)C2C1NN=c1s/c(=C3\C(=O)N(CC(C)(C)C)c4ccccc43)c(=O)n12` (stereo not given), for which the growth was 47%.

As to `CCOC(=O)c1cc2c(n1Cc1cccc(OC)c1)-c1oncc1CCC2`, the growth is 39.9%.

Turning to `Cc1cc2c(c(C)c1Cl)C(=O)/C(=C/c1cccc([N+](=O)[O-])c1)O2`, the growth is 107%.

Turning to `COc1ccccc1N1C(=N)S/C(=C\c2ccc(OCc3ccccc3F)cc2)C1=O`, the growth was 98.8%.

Take `Nc1ccn(C2O[C@H](CO)[C@@H](O)[C@H]2O)c(=O)n1` (stereo not given in full): the growth is 65%.

As to `O=C1c2cc(I)ccc2Oc2cc([N+](=O)[O-])ccc2N1c1ccc(Cl)cc1F`, the growth is 89.9%.

`OC(CNC1CCCCC1)Cn1c2ccc(I)cc2c2cc(I)ccc21` (stereo not given): the growth was 74.4%.

On to `COc1cc(C(=O)O/N=C(\N)Cc2cccc3ccccc23)cc(OC)c1OC`, for which the growth is 27.6%.

Consider `COc1cc(/C=C/C(=O)c2ccc(Cl)cc2)cc(CN2CCCCC2)c1O`, for which the growth is 94.7%.

Consider `O=C1Nc2ccccc2/C1=C/c1ccc[nH]1`, for which the growth was 78.8%.

Take `Cc1ccc(Nc2nc(N)c3ccccc3n2)cc1Cl`: the growth is 89%.

As to `COc1cc2cc3c(=O)n4c(cc5cc(OC)ncc54)c(=O)n3c2cn1`, the growth is 95.3%.

Turning to `COC(=O)c1c2c(c(C)[n+]([O-])c1C)C(=O)C=C(NCc1ccc(F)c(F)c1)C2=O`, the growth was -11.8% (active).

As to `O=Cc1c(OCc2cnnn2CC(=O)Nc2ccc(Cl)cc2)ccc2ccccc12`, the growth is 101%.

As to `CC(=O)c1ccc(Nc2nc(NCCO)nc(Nc3ccc(Cl)cc3)n2)cc1`, the growth was 100%.

For the molecule `O=c1nc2sc3nc4ccccc4cc3cc-2s1`, the growth was 104%.

For the molecule `O=C(Cn1cc(COc2ncnc3c2cnn3-c2ccccc2)nn1)Nc1cccc2ccccc12`, the growth is 90.5%.

Take `O=C1c2cc(Br)ccc2Oc2cc([N+](=O)[O-])ccc2N1c1ccc(I)cc1F`: the growth was 102%.

As for `CCCCC1COc2cccc3c2N1C=C/C3=C\C(=O)N(C)c1ccccc1` (stereo not given), the growth was 78.2%.

With `Cc1ccc(N=NC2C(=O)N(c3ccc(Cl)cc3)N(c3ccc(Cl)cc3)C2=O)cc1`, the growth was 89.2%.

In the case of `OCCNc1nc(Nc2ccc(C3=NN(c4cc(Cl)cc(Cl)c4)C(c4ccc(C(F)(F)F)cc4)C3)cc2)nc(N2CCOCC2)n1` (stereo not given), the growth is 74.5%.

On to `COc1ccc(-c2nc(-c3ccccc3)c(-c3ccccc3)[nH]2)cc1OC1CCCCC1`, for which the growth is 105%.

Consider `O=c1oc2ccc(F)cc2c(=O)n1-c1ccc(I)cc1F`, for which the growth is -3.36% (active).

As to `O=c1oc2ccc(I)cc2c(=O)n1-c1ccc(Br)cc1F`, the growth was -11.7% (active).

Regarding `Cc1ccc(OCCCCCCNCCO)c(C)c1`, the growth is 10.1%.

Regarding `CN(C)c1ccc(/C=C/c2ccnc3c(O)cccc23)cc1`, the growth is 20.3%.

Take `N#CC(C#N)=Cc1c(-c2ccccc2)[nH]c2ccccc12`: the growth was 35.6%.

For the molecule `COc1cc(NC(=O)CCSc2nc3ccccc3c(=O)n2Cc2ccccc2)cc(OC)c1OC`, the growth is 92.8%.

On to `COc1ccc(-c2nnc(COc3ccc(C(=O)/C=C/c4ccco4)cc3)o2)cc1`, for which the growth is 75.8%.

Turning to `Cn1c2c(c(=O)[nH]c1=O)NC1=C(C(=O)c3ccccc31)C1(C=C(O)c3ccccc31)N2` (stereo not given), the growth is 101%.

For the molecule `CC/C(=C(\CC)c1ccc(OCC[N+](C)(C)C)cc1)c1ccc(OC)cc1`, the growth is 62.4%.

For the molecule `COc1ccc(CCN2CCC(CN(C)Cc3cnn(-c4ccccc4)c3)CC2)cc1`, the growth is 30%.

Turning to `COc1ccc(C2Nc3ncnc(N)c3N=C3c4ccccc4C(=O)C32)cc1` (stereo not given), the growth was 85.2%.

With `O=c1oc2ccc(Cl)cc2c(=O)n1-c1ccc(F)cc1F`, the growth was 4.11% (active).

Regarding `Clc1ccc(Nc2scc3[n+]2CCC3)cc1`, the growth was 99.8%.

Turning to `Cc1ccccc1CNC(=O)C1CN(c2ccc(Cl)cc2)N(c2ccc(Cl)cc2)C1=O` (stereo not given), the growth is 83.2%.

As to `O=C(Nc1ccc(F)cc1F)c1cc(I)ccc1O`, the growth is 2.05% (active).

Regarding `O=C1OC(c2ccccc2)(c2ccccc2)c2ccsc21`, the growth is 117%.

As for `O=c1oc2ccc(Br)cc2c(=O)n1-c1ccc(I)cc1F`, the growth is 1.91% (active).

Turning to `O=C(NC1C(O)OC(CO)C(O)C1O)NS(=O)(=O)c1ccc(Cl)cc1` (stereo not given), the growth was 92.9%.
